# p97 inhibitor: inhibitors of human p97 ATPase, primary screen, biochemical. Transitional endoplasmic reticulum ATPase (Homo sapiens), P55072. recombinant p97 ATPase, Kinase-Glo ATP luminescence, 3 h. inhibition, % at 8 µM. hit rate 0.42% among 220,000; in the data active means inhibition above about 15%;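 further: 0% = DMSO vehicle and 100% = wells lacking enzyme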
# Hck-Nef inh: inhibitors of Nef-activated human Hck kinase, primary screen, biochemical, Z-Lyte FRET, 384-well, Hck-YEEI | hit rate 0.68% among 220,000 | Recombinant Hck-YEEI plus Nef, Z-Lyte FRET kinase assay | inhibition, % at 20 µM | AID 463187, 2010;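 active means Hck-Nef kinase inhibition above about 50%, limit read from the data; inactive means inhibition below that limit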;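 further: 0% = DMSO with Hck plus Nef and 100% = Hck alone without Nef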
# PREPL inhibitor: PREPL enzyme inhibitors, primary screen, biochemical, fluorescence polarization. Prolyl endopeptidase-like (Homo sapiens), Q4J6C6. recombinant PREPL, fluorescence polarization activity-based probe. inhibition, % at 5.96 µM. hit rate 0.68% among 320,000; in the data active means inhibition above about 43%;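 further: 0% = enzyme with DMSO and 100% = wells lacking enzyme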
# Rin1 Abl inh: inhibitors of Rin1-Abl protein binding, primary screen, biochemical, TR-FRET; Tyrosine-protein kinase ABL1 (Homo sapiens) + Ras and Rab interactor 1 (Homo sapiens), …; inhibition, % at 7.35 µM; hit rate 0.4% among 360,000; AID 588664, 2011; in the data active means inhibition above about 5%, passing the limit was not always enough
# Target sequence (P00519 whole entry, looked up): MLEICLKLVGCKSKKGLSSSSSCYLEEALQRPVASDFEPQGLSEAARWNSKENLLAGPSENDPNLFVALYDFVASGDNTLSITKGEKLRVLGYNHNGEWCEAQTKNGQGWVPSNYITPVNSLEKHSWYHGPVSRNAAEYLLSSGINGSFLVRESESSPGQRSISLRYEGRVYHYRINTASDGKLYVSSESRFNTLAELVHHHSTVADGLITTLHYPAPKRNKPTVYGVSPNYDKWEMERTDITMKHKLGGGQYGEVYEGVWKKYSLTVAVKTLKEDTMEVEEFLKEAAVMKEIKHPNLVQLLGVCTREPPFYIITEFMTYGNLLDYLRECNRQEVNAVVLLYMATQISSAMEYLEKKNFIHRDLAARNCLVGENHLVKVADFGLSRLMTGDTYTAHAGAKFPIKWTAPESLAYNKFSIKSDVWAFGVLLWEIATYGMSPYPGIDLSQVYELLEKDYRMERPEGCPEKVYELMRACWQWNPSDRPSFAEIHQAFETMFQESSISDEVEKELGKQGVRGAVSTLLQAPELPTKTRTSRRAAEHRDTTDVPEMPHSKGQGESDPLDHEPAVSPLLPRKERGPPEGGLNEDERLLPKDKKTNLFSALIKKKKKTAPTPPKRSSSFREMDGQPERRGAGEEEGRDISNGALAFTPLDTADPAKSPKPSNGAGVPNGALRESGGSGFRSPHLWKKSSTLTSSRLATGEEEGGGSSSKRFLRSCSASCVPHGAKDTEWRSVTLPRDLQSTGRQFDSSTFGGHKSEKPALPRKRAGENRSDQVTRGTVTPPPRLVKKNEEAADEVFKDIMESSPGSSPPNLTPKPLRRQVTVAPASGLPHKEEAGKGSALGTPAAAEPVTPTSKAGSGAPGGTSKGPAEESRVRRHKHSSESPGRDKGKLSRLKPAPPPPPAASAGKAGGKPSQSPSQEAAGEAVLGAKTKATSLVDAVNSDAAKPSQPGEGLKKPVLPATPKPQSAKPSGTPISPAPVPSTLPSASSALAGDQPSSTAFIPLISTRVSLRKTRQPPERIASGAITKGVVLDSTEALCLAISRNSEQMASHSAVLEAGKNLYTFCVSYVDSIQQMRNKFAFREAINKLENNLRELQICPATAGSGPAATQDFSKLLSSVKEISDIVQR
# Target sequence (Q13671 whole entry, looked up): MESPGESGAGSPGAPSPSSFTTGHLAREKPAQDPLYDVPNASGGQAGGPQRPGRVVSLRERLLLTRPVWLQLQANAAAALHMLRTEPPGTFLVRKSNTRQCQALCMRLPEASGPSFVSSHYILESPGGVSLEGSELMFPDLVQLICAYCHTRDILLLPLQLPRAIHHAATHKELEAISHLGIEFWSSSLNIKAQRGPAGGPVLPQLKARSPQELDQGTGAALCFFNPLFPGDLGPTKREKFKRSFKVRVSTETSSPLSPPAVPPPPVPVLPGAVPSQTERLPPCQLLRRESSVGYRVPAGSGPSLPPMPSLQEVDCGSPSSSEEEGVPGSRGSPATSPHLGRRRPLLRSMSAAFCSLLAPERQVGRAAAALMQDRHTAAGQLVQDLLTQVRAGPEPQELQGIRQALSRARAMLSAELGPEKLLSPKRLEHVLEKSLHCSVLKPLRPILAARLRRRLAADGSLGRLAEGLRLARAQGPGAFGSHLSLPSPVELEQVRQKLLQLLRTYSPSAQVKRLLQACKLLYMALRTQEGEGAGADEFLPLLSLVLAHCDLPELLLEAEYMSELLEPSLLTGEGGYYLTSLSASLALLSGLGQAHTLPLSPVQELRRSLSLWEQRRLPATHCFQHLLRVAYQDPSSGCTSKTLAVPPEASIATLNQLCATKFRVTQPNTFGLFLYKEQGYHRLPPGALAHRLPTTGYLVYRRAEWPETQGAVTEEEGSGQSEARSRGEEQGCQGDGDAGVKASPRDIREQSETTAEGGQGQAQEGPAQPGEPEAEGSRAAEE
# LYPLA1 counter: LYPLA1 inhibitors, primary screen, counter-screen for PME1 inhibitor project, biochemical, fluorescence polarization, FP-Rh probe ABPP. recombinant LYPLA1. inhibition, % at 5.9 µM. hit rate 0.16% among 320,000;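 active means inhibition above the mean of all tested compounds plus 3 SD, set per campaign, cut at about 14% in these data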;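 further: inhibitors block serine hydrolase probe labeling of LYPLA1 so polarization falls; 0% = enzyme with DMSO and 100% = wells lacking LYPLA1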
# LYPLA2 inh: LYPLA2 inhibitors, primary screen, counter-screen for PME1 inhibitor project, biochemical, fluorescence polarization, FP-Rh probe ABPP; Acyl-protein thioesterase 2 (Homo sapiens), O95372; recombinant LYPLA2; inhibition, % at 5.9 µM; hit rate 0.38% among 320,000;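 active means inhibition above the screen-wide mean plus 3 SD, limit set per campaign, cut at about 26% in these data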;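 further: 0% = LYPLA2 with DMSO and 100% = wells lacking LYPLA2 enzyme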
# LYPLA2 conf: LYPLA2 inhibitors, retest, confirmation, counter-screen for PME1 inhibitor project, biochemical, fluorescence polarization, FP-Rh probe ABPP. shares compounds with LYPLA2 inh. hit rate 72% among 1,100. recombinant LYPLA2. inhibition, % at 5.9 µM;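 active means mean inhibition across replicates above the hit cutoff set in the primary screen, cut at about 26% in these data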;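 further: blocked labeling of the enzyme by serine hydrolase FP-Rh probe lowers polarization; 0% = enzyme with DMSO and 100% = wells lacking LYPLA2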
# LYPLA2 gel ABPP: LYPLA2 inhibitors in proteome, late-stage follow-up, gel-based competitive ABPP, fluorescence, assay provider. shares compounds with LYPLA2 inh. hit rate 30% among 150. inhibition, % at 20 µM. rhLYPLA2 in mouse brain proteome, gel ABPP FP-Rh;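 active means inhibition of LYPLA2 enzyme probe labeling above about 50%, limit read from the data; inactive means inhibition below that limit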;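 further: loss of FP-Rh probe labeling of the LYPLA2 gel band measured as band density; 0% = DMSO only control band and 100% = blank gel background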
# Starred values were filed as active, the others as inactive; x = no result shown. Hits are enriched below; roughly 1.7% of the tested compounds scored in any of these assays.
SMILES,p97 inhibitor,Hck-Nef inh,PREPL inhibitor,Rin1 Abl inh,LYPLA1 counter,LYPLA2 inh,LYPLA2 conf,others
c1ccc(-c2ccc(C(c3ccccc3)n3ccnc3)cc2)cc1 (stereo not given),-0.4,0.8,-4.1,2.1,-3.9,27.4*,23.1,
COc1ccc(N2CCN(C(=O)CCN3C(=O)c4ccccc4S3(=O)=O)CC2)cc1,-2.7,0.8,17.8,-2.0,-0.6,34.4*,34.0*,
Cc1cc(Cl)ccc1OCC(=O)n1cc(C(=O)c2cc(Cl)ccc2O)cn1,-1.8,32.6,-6.1,x,-2.2,0.2,x,
O=[N+]([O-])c1ccc(C(O)CN2CCN(C/C=C/c3ccccc3)CC2)cc1 (stereo not given),x,x,29.6,2.9,7.6,62.2*,54.1*,LYPLA2 gel ABPP=36.0
COc1ccc(Nc2nc(N)c([N+](=O)[O-])c(NC3CCCCC3)n2)cc1,x,x,27.2,-0.7,-5.9,-4.7,x,
O=C(NNc1ccccc1[N+](=O)[O-])Nc1cccc(Cl)c1,7.0,4.5,10.2,-0.8,-1.1,39.7*,46.0*,
O=C(CN1CCN(c2ccccn2)CC1)Nc1ccc(Cl)c(C(F)(F)F)c1,5.5,1.4,5.7,-1.9,1.6,3.2,x,
COc1cccc(NC(=O)CN2C(=O)COc3ccc(Cl)cc32)c1,-3.1,-1.6,-0.7,-1.8,2.3,45.1*,46.5*,
O=C(CCCN1CCC(O)(c2cccc(C(F)(F)F)c2)CC1)c1ccc(F)cc1,x,x,-5.4,-2.5,0.1,71.8*,68.3*,
COc1ccc(N2CCN(C(=O)c3cc4c(s3)CCCCC4)CC2)cc1,x,x,15.4,-4.5,0.8,62.1*,61.7*,LYPLA2 gel ABPP=32.0
Cc1ccccc1NC(=O)c1nn(C)c2c1CS(=O)(=O)c1ccccc1-2,x,x,-9.1,-4.1,1.4,39.8*,46.0*,
CCNC1=C(Cl)C(=O)c2ccccc2C1=O,0.6,4.6,11.4,-15.9,5.6,7.0,x,
CCCCSc1nc(N)nc2c1ncn2C1OC(CO)C(O)C1O (stereo not given),x,x,x,-3.1,x,x,x,
O=S(=O)(c1ccc(-c2csc(Nc3ccc(Br)cc3)n2)cc1)N1CCCC1,0.6,1.3,6.1,-0.5,7.5,53.4*,-13.2,
Cc1ccc(C(=O)Nc2cccc(C(F)(F)F)c2)cc1NC(=O)c1nccn1C,x,40.1,1.4,-3.7,-3.2,-1.3,x,
CCN(CC(=O)NCc1cccs1)C(=O)c1cc(S(=O)(=O)N2CCOCC2)ccc1C,0.5,-25.8,-5.9,-4.8,-4.4,28.7*,-1.9,
COc1ccc(S(=O)(=O)CCC(=O)N2CCN(c3ccc([N+](=O)[O-])cc3)CC2)cc1,x,x,-8.2,1.9,9.5,54.9*,58.4*,LYPLA2 gel ABPP=25.0
O=S(=O)(Nc1cc(S(=O)(=O)N2CCOCC2)ccc1NCC1CCCO1)c1ccccc1 (stereo not given),x,x,1.5,1.2,3.5,1.5,x,
CCOc1ccc(-n2c(=S)sc3c(=O)n(-c4ccccc4)c(SC)nc32)cc1,x,x,-3.2,0.3,-3.6,55.9*,-2.0,
Cc1cc(C)c(C)c(S(=O)(=O)N2CCC(C(=O)N3CCN(c4ccc(F)cc4)CC3)CC2)c1C,x,x,x,-0.8,x,x,x,
COc1ccc(N2CCN(C(=O)CN(C)S(=O)(=O)c3ccc4c(c3)c(=O)n(C)c(=O)n4C)CC2)cc1,2.0,20.6,10.6,-1.9,6.4,60.9*,50.6*,LYPLA2 gel ABPP=14.0
CCCCCCC1CC(CC(=O)Nc2ccc([N+](=O)[O-])cc2)C(=O)O1 (stereo not given),-0.8,6.0,-11.6,-1.7,1.0,33.6*,28.0*,
CCOc1c(Br)cc(CNc2ccc(N3CCN(C(C)=O)CC3)cc2)cc1OC,-5.3,30.3,20.4,-2.6,8.8,13.2,x,
Cc1cc(C)c(OCC(=O)Nc2ccc(N3CCOCC3)cc2)c(Br)c1,x,x,9.3,0.6,2.1,27.8*,1.0,
CCc1ccc(C(=O)N2CCC(c3nc4ccccc4s3)CC2)cc1,-7.3,-0.3,-5.1,0.0,-0.1,48.8*,38.6*,
SMILES,p97 inhibitor,Hck-Nef inh,PREPL inhibitor,Rin1 Abl inh,LYPLA1 counter,LYPLA2 inh,LYPLA2 conf,others
CCN(CC)c1ncnc2c1ncn2[C@H]1CN(Cc2ccccc2)C[C@@H](CO)O1,x,x,x,0.1,x,x,x,
O=C1CC(c2ccc(OCCCCCOc3ccc(C4CC(=O)NC4=O)cc3)cc2)C(=O)N1 (stereo not given),4.6,20.4,3.2,5.8,4.2,39.9*,52.7*,LYPLA2 gel ABPP=32.0
CCN1CCc2c(sc(NC(=O)c3ccc(C(=O)c4ccccc4)cc3)c2C(N)=O)C1,x,x,23.6,-2.2,-1.9,26.3*,24.9,
O=C(NCCN1CCOCC1)C1CC(=O)N(c2cccc(C(F)(F)F)c2)C1 (stereo not given),x,x,x,-0.4,x,x,x,
O=C(CN1C(=O)NC2(CCCCC2)C1=O)N1CCN(S(=O)(=O)c2cccc([N+](=O)[O-])c2)CC1,x,x,7.0,1.2,0.1,3.8,x,
COc1ccc(Cl)cc1NC(=O)c1noc(C)c1[N+](=O)[O-],x,x,1.4,0.3,-0.7,28.2*,35.9*,
CC(=O)c1ccc(N2CCN(c3ccc(S(=O)(=O)N4CCN(C)CC4)cn3)CC2)cc1,0.2,0.3,11.5,-1.3,-0.2,27.1*,35.1*,
O=C(NCCNC(=O)c1cc(OCC(F)(F)F)ccc1OCC(F)(F)F)Nc1ccc(OC(F)(F)F)cc1,-3.7,-0.8,7.4,-0.1,10.9,25.8*,35.1*,
Cc1nc([N+](=O)[O-])c(Br)n1CC(=O)c1ccc2ccccc2c1,6.5,-1.1,11.8,0.0,0.6,31.3*,30.1*,
O=C(Nc1nccs1)C1CC=CCC1C(=O)OCC(F)(F)C(F)F (stereo not given),x,x,17.7,1.9,1.3,-4.6,x,
COc1ccccc1CNC(=O)COC(=O)c1nc(Cl)ccc1Cl,x,x,7.2,1.8,1.5,2.5,x,
CSc1cccc(CN2CCC(Oc3ccc(C(=O)N4CCCCC4)cc3)CC2)c1,x,x,12.1,2.1,3.8,31.4*,9.1,
O=[N+]([O-])c1ccc(Oc2ccc(F)cc2)c2ccncc12,2.4,22.6,14.6,-1.3,0.8,56.6*,54.3*,LYPLA2 gel ABPP=12.0
CC(C)=NNc1ncnc2nc[nH]c12,x,x,x,4.2,x,x,x,
Cc1ccc(/C=C/C(=O)N2CCN(c3cccc(C(F)(F)F)c3)CC2)cc1,0.9,1.4,-1.4,1.0,13.1,47.2*,35.1*,

# High-throughput results: PubChem, several laboratories
